PubChem BioAssay (NCI)
Where “and” joins values, the source holds several entries; their conditions need not be identical. Equal entries are not always repeated. About 83,000 compounds went through this panel and 20% of them were active in at least one assay; those are over-represented in the sample as a whole.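 Percent growth is the endpoint: 0 to 100 indicates growth inhibition (40 means 60% inhibition), 0 means no net growth, and negative values indicate cell death.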 Calls of active or inactive are those of the source. Rule for the calls: active = growth percent below 10; inactive = the rest.

Tested on: T-47D breast
Assay: NCI-60 one-dose screen, 48 h (100 = growth as untreated, 0 = no growth, -100 = all killed)
Settings: 10 µM unless noted

Compound	growth
CCCCC(NC(=O)CN1C(=O)/C(=C/C(C)=C/c2ccccc2)SC1=S)C(=O)O (centres undefined)	105% (inactive)
COc1ccc(-c2nc(Cl)c3c(C)nn(-c4ccc(F)cc4)c3n2)cc1	102% (inactive)
COc1ccc(/C=C2\COc3ccc(O)c(O)c3C2=O)c(OC)c1OC	12.1% (inactive)
O=[N+]([O-])c1ccc(S(=O)Cc2ccccc2)c([N+](=O)[O-])c1 (centres undefined)	29.7% (inactive) and -21.4% (active)
COc1ccc(-c2cc(-c3cc(OC)c(OC)c(OC)c3)c(C#N)c(=O)n2CCCCC(=O)O)cc1	72.6% (inactive)
COCCOc1cc2ncnc(N3CCN(S(=O)(=O)c4ccccc4Cl)CC3)c2cc1OCCOC	80.6% (inactive)
O=C([C@H]1C[C@H]1c1ccc(S(F)(F)(F)(F)F)cc1)N1CCN(c2cc(Cl)ccc2C(F)(F)F)CC1	74.9% (inactive)
CN(C)CCN1C(=O)c2c(c3c4ccccc4n4c3c3c2c2ccccc2n3C2CC(O)C(O)C4(C)O2)C1=O (centres undefined)	30.1% (inactive)
COc1cc(NC2CCCCC2O)c2nc(-c3ccc(Cl)cc3)ccc2c1 (centres undefined)	78.5% (inactive) and 86.5% (inactive)

Tested on: BT-549 breast
Assay: as above
Settings: 10 µM unless noted

Compound	growth
CN(C)C(=O)c1cc2cnc(Nc3ccc(-c4csc5c(=S)cc(N6CCOCC6)oc45)cc3)nc2n1C1CCCC1	9.89% (active)
CN1CCN(c2ccc(/C=C/C(=O)c3ccc(O)cc3)cc2)CC1	97.7% (inactive)
CCCCC(NC(=O)CN1C(=O)/C(=C/C(C)=C/c2ccccc2)SC1=S)C(=O)O (centres undefined)	112% (inactive)
CC1(Cc2ccccc2)CC2=C(C(=O)O1)C(c1ccccc1)NC(=O)N2 (centres undefined)	104% (inactive)
COc1ccc(-c2nc(Cl)c3c(C)nn(-c4ccc(F)cc4)c3n2)cc1	123% (inactive)
CCCCn1c(C(=O)c2c[nH]c3ccccc23)n[nH]c1=S	114% (inactive)
COc1ccc(/C=C2\COc3ccc(O)c(O)c3C2=O)c(OC)c1OC	46.9% (inactive)
C=C(CN1CC=CCC1)[C@@H]1CC[C@]2(COC(C)=O)CC[C@]3(C)[C@H](CC[C@@H]4[C@@]5(C)CC[C@H](O)C(C)(C)[C@@H]5CC[C@]43C)[C@@H]12	106% (inactive)
O=[N+]([O-])c1ccc(S(=O)Cc2ccccc2)c([N+](=O)[O-])c1 (centres undefined)	66.3% (inactive) and 67.5% (inactive)
O=C(Cn1cc(CN2CCN(c3ccnc4cc(Cl)ccc34)CC2)nn1)Nc1cccc([N+](=O)[O-])c1	85.6% (inactive)
Nc1n[nH]c2cccc(C#Cc3cccc(NC(=O)c4ccc(N5CCOCC5)c(C(F)(F)F)c4)c3)c12	14.2% (inactive)
COC1=CC(=O)C(OC)=C(O)C1=O	98.9% (inactive)
CONC1=Nc2cc(NC(N)=NCc3ccccc3)c(N(C)C3CCCCC3)cc2OC1	92% (inactive)
Cc1ccc(NC(=O)c2ccc(CN3CCN(C)CC3)cc2)cc1Nc1nccc(-c2cccnc2)n1	105% (inactive) and 61.1% (inactive)
Fc1ccc(NC(c2ccc(F)cc2)C2CCN(CCCCc3ccccc3)CC2)cc1 (centres undefined)	61.1% (inactive)
COc1ccc2c(O)c(/C=C3\N=Nc4nc(C)ccc43)oc2c1CC1CCNCC1	60.4% (inactive)
COc1ccc(C(=O)N/N=C/c2ccc(O)cc2O)cc1Nc1ccnc(C(F)(F)F)c1	55.6% (inactive)
COc1ccc(-c2cc(-c3cc(OC)c(OC)c(OC)c3)c(C#N)c(=O)n2CCCCC(=O)O)cc1	102% (inactive)
COc1cc(-c2[nH]ncc2Nc2ccc(Cl)cc2)cc(OC)c1OC	29.8% (inactive)
Nc1ccc(S(=O)(=O)c2ccc(N)cc2)cc1	104% (inactive) and 110% (inactive)
C/C(=C(\c1ccc(OCCN2CCOCC2)cc1)c1ccc(OC(=O)C2CCCCC2)cc1)c1ccc(Cl)cc1	91.3% (inactive)
CCN(CC)CCOc1ccc(/C(=C(\Cl)c2ccccc2)c2ccccc2)cc1	43.4% (inactive) and 92.6% (inactive)
CSc1nnc(-c2cc3c([nH]c4ccccc43)c(-c3cccc(O)c3)n2)n1-c1ccc(C)cc1	34.5% (inactive)
COc1ccc(/C(C)=C(\c2ccc(OCCN3CCCCCC3)cc2)c2ccc(OC(=O)C3CCCCC3)cc2)cc1	-78.2% (active)
N=C1/C(=C2\NC3C=CC=CC3S2)C(c2ccc(Cl)cc2)C2C(=O)N(c3ccccc3)C(=S)N12 (centres undefined)	95.4% (inactive)
